# Test results as given in PubChem BioAssay.
# Activity calls are given as the source filed them. Unless noted, no rule for the calls is given here.
# Assays:
# [1] = resazurin metabolic signal in HepG2 cells – cell-based, resazurin fluorescence, 24 h, PK04 Diversity Set, profiling panel (AID 1172); settings: HepG2 viability, higher = more signal
# [2] = budding yeast growth changes without added modifier – OD600, strain BY4716, 24 h, basal condition, primary screen (AID 1173); settings: S. cerevisiae BY4716 growth, OD600, 24 h; higher = more signal, called active from +8 up or from −8 down
# [3] = viability profiling in MM1S myeloma cells – cell-based, resazurin fluorescence, basal, 24 h, PK04 Diversity Set, profiling panel (AID 1174); settings: higher = more signal, called active from +8 up or from −8 down;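 also: MM1S multiple myeloma cell line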
# [4] = biological target: Dihydroorotate dehydrogenase (quinone), mitochondrial (Plasmodium falciparum (isolate 3D7)) (UniProt Q08210); test: inhibition of P. falciparum DHODH – biochemical, C-terminal His tag, absorbance 600 nm, primary screen (AID 1175); settings: PfDHODH enzyme, DCIP absorbance 600 nm; higher = more signal, called active from +8 up or from −8 down;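 also: recombinant parasite enzyme with a five histidine tag at its C terminus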
# Chain of Dihydroorotate dehydrogenase (quinone), mitochondrial (Plasmodium falciparum (isolate 3D7)) (Q08210 whole entry, looked up): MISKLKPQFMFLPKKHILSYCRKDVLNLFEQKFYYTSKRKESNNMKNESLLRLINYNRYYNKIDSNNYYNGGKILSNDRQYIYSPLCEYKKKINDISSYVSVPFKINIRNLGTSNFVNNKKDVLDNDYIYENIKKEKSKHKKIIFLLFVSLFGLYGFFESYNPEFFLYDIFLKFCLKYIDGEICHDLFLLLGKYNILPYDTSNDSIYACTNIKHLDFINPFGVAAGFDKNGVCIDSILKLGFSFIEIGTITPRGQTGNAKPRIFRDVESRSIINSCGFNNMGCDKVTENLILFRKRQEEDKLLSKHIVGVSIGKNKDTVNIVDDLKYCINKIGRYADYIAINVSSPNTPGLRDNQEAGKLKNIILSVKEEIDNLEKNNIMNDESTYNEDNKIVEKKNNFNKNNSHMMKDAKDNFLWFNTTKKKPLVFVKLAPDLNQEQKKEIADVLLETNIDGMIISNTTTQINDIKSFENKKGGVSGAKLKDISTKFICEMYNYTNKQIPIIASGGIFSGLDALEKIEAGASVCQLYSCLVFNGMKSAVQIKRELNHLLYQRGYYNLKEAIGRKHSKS
# [5] = inhibition of PAO1 biofilm formation – strain PAO1, LB-PBS medium, absorbance 600 nm, primary screen (AID 1176); settings: P. aeruginosa PAO1 growth/biofilm, A600, 12 h; higher = more signal
# [6] = growth modulation of vineyard yeast isolate – strain RM11-1a, OD600, basal, 24 h, primary screen (AID 1177);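 also: cultures grown under basal conditions with no added stressor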; settings: S. cerevisiae RM11-1a growth, OD600, 24 h; higher = more signal, called active from +8 up or from −8 down
# [7] = growth of efflux-deficient E. coli DRC39 – strain DRC39, OD650, 24 h, E. coli filamentation inducers, primary screen (AID 1178);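 also: growth measured as culture turbidity by optical density at 650 nm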; settings: E. coli DRC39 acrAB, higher = more signal, called active from +8 up or from −8 down
# [8] = growth of efflux-deficient E. coli DRC39 – strain DRC39, OD650, 48 h, E. coli filamentation inducers, primary screen (AID 1179);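 also: screen aims at cell division blockers that make cells filament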; settings: E. coli DRC39 delta-acrAB growth, higher = more signal, called active from +8 up or from −8 down
# [9] = viability profiling in RPMI8226 myeloma cells – cell-based, resazurin fluorescence, basal, 24 h, PK04 Diversity Set, profiling panel (AID 1180); settings: higher = more signal;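 also: RPMI8826 multiple myeloma cell line at 5000 cells per well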
# [10] = biological target: E3 ubiquitin-protein ligase XIAP (Homo sapiens) (UniProt P98170); test: small molecules binding XIAP protein – biophysical, small-molecule microarray, fluorescence 635 nm, primary screen (AID 1181); settings: higher = more signal;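 also: score merges 667 nm emission and signal to noise over triplicate slides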
# Chain of E3 ubiquitin-protein ligase XIAP (Homo sapiens) (P98170 whole entry, looked up, the tested form may be a part): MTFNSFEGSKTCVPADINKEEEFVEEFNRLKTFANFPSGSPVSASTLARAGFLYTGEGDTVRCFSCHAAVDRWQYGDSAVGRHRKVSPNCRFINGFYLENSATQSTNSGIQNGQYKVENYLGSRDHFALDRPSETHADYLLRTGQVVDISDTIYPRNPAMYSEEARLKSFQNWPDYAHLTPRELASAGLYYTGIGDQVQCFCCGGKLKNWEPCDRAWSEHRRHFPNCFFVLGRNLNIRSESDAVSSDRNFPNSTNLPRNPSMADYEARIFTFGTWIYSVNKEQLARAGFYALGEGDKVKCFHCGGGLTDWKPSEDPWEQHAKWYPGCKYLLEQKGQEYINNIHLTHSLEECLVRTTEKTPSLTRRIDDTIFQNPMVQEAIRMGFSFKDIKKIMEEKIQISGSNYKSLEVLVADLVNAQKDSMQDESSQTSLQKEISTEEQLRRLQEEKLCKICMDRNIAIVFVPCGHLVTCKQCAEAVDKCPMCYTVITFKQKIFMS
# [11] = tested on: XIP peptide (Xip251-270) binding; test: XIP fragment 251-270 binding compounds – biochemical, small-molecule microarray, fluorescence 635/667 nm, 0.1 µg/mL protein, primary screen (AID 1182); settings: fluorescent protein binding, 635 nm, higher = more signal, called active from +8 up or from −8 down
# XIP peptide (Xip251-270) = test: compounds binding XIP fragment 251-270 – biochemical, small-molecule microarray, fluorescence 635/667 nm, 0.5 µg/mL protein, primary screen (AID 1183); settings: fluorescence 635 nm, higher = more signal
# [12] = blood-stage malaria parasite viability loss – strain 3D7, DAPI fluorescence, 100 nL, primary screen (AID 1184);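 also: parasites grown inside human red blood cells in medium with human serum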; settings: P. falciparum 3D7 growth, 3 d, higher = more signal
# [13] = biological target: Homeobox protein Hox-A13 (Mus musculus) (UniProt Q62424); test: disruptors of Hoxa13 oligonucleotide interaction – biochemical, fluorescence polarization, labeled oligonucleotide, primary screen (AID 1185); settings: Hoxa13:DNA binding, 15 min, higher = more signal, called active from +8 up or from −8 down
# Chain of Homeobox protein Hox-A13 (Mus musculus) (Q62424 whole entry, looked up): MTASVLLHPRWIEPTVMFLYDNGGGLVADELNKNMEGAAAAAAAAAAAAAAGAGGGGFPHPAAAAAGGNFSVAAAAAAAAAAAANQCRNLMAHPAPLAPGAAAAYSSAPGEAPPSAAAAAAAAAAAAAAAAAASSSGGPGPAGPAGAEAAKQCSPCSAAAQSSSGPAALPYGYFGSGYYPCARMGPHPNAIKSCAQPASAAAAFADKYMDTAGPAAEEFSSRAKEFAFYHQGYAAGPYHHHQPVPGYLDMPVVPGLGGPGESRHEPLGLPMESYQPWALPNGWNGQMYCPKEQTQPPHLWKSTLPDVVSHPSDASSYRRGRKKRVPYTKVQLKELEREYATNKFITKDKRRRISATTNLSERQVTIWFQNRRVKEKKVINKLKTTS
SMILES,z-score [1],z-score [2],z-score [3],composite z-score [4],z-score [5],z-score [6],z-score [7],z-score [8],z-score [9],composite z-score [10],composite z-score [11],composite z-score (XIP peptide (Xip251-270)),z-score [12],z-score [13]
CCN1C(=O)[C@H]2[C@H]3[C@H](O)C=CC(=O)[C@@H]3CC[C@H]2C1=O,0.384,-0.067 (inactive),0.442 (inactive),-0.28 (inactive),-0.519 (inactive),0.197 (inactive),0.484 (inactive),0.205 (inactive),-0.194,-0.133,-0.638 (inactive),-0.0737,1.02,0.116 (inactive)
COc1ccc(O[C@@H]2[C@H](O)CO[C@H]2C=CC#Cc2ccccc2)cc1,0.0873,-0.274 (inactive),-0.107 (inactive),0.18 (inactive),0.578 (inactive),0.905 (inactive),-0.01 (inactive),-0.812 (inactive),0.268,0.116,-0.0908 (inactive),0.799,-0.456,-3.09 (inactive)
CCc1cc2c(nc1CC)CCN(CCC(C)=NOC[C@@H](O)COCc1ccco1)C2,-0.596,-1.12 (inactive),-0.24 (inactive),-0.127 (inactive),-0.0174 (inactive),-0.727 (inactive),0.377 (inactive),0.389 (inactive),-0.0388,0.183,2.62 (inactive),0.679,0.15,-6.02 (inactive)
CC(CCC(=O)OC[C@H]1O[C@H](C#Cc2ccccc2)C=C[C@@H]1Oc1ccc(C)cc1)=NOC[C@@H](O)COCc1ccco1,-0.501,0.384 (inactive),-1.39 (inactive),-1.24 (inactive),0.277 (inactive),-0.0703 (inactive),0.564 (inactive),0.895 (inactive),0.131,-0.0454,-0.729 (inactive),-0.205,0.177,-3.65 (inactive)
C[C@@H](c1ccccc1)N1C(=O)[C@H]2[C@H]3[C@H](O)C=CC(=O)[C@@H]3CC[C@H]2C1=O,-0.0507,-0.697 (inactive),0.711 (inactive),-0.366 (inactive),-0.319 (inactive),-0.701 (inactive),0.0826 (inactive),-0.286 (inactive),0.982,0.126,0.146 (inactive),0.014,-0.173,-0.308 (inactive)
CC(C)[C@@H](OCc1ccccc1)[C@H](C)C=NOC[C@@H](C)[C@H](OCc1ccccc1)C(C)C,-0.914,0.425 (inactive),-0.908 (inactive),-0.213 (inactive),-0.324 (inactive),-0.089 (inactive),0.705 (inactive),1.09 (inactive),-1.11,-0.345,0.468 (inactive),-0.185,0.128,0.24 (inactive)
COC(=O)CC=C[C@@H](C)[C@H](OC)c1ccccc1Br,-0.327,-1.15 (inactive),-0.397 (inactive),-2.6 (inactive),-0.655 (inactive),0.791 (inactive),0.25 (inactive),-0.129 (inactive),0.0866,-0.241,-0.575 (inactive),-0.412,0.805,-0.0487 (inactive)
CCOC(=O)CCN1C(=O)[C@H]2[C@H]3[C@H](O)[C@H](O)CC(=NOCc4ccccc4)[C@@H]3CC[C@H]2C1=O,-0.0233,-0.949 (inactive),-0.406 (inactive),0.404 (inactive),0.683 (inactive),-0.172 (inactive),-0.852 (inactive),-0.599 (inactive),-0.103,0.0455,0.204 (inactive),0.635,0.226,-4.34 (inactive)
C[C@H](c1ccccc1)N1C(=O)[C@H]2[C@@H]3C(=CC[C@H]2C1=O)C(=O)[C@H]1O[C@H]1[C@H]3O,-2.54,-3.82 (inactive),-8.01 (active),-1.74 (inactive),-0.993 (inactive),-0.141 (inactive),0.144 (inactive),0.494 (inactive),-5.33,0.288,-0.584 (inactive),0.008,-1.23,-6.83 (inactive)
C[C@@H](c1ccccc1)N1C(=O)[C@H]2[C@H]3[C@H](O)[C@H](O)CC(=NNC(=O)OCc4ccccc4)[C@H]3CC[C@H]2C1=O,0.2,0.976 (inactive),-0.139 (inactive),0.749 (inactive),0.413 (inactive),0.993 (inactive),-0.327 (inactive),-0.462 (inactive),0.368,-0.163,-0.724 (inactive),-0.131,-0.547,-5.68 (inactive)
Cc1cc2c(nc1C)CCCN2CC(C)ON=C1[C@H]2CCn3c(=O)n(-c4ccccc4)c(=O)n3[C@H]2[C@H](O)[C@@H]2O[C@H]12 (stereo partly drawn),-0.942,-0.286 (inactive),-0.222 (inactive),-0.153 (inactive),0.381 (inactive),-0.488 (inactive),-1.05 (inactive),-1.98 (inactive),-0.745,0.0483,0.117 (inactive),0.32,0.0318,-8.15 (active)
O=C1[C@H]2[C@H]3[C@H](O)[C@H](O)CC(=NOC[C@@H](O)COCc4ccco4)[C@H]3CC[C@H]2C(=O)N1Cc1ccc2c(c1)OCO2,0.102,0.684 (inactive),-0.293 (inactive),-0.566 (inactive),-0.85 (inactive),0.0885 (inactive),0.786 (inactive),1.11 (inactive),0.263,0.0049,0.525 (inactive),0.127,0.436,-0.743 (inactive)
Cc1cc2c(nc1C)CCCN2CC(O)CN1CCN(C)CC1 (stereo not drawn),-0.406,-0.428 (inactive),-0.709 (inactive),-1.14 (inactive),1.02 (inactive),-0.185 (inactive),-0.233 (inactive),-0.125 (inactive),-0.0252,1.64,1.11 (inactive),0.362,0.547,-3.1 (inactive)
COC(=O)[C@H](C)NC(=O)CCC1CC(OC(=O)NCCc2ccc(F)cc2)CC2(CCCC(COC(=O)NCCc3ccc(Cl)cc3)O2)O1 (stereo partly drawn),0.315,0.592 (inactive),0.349 (inactive),-0.532 (inactive),0.45 (inactive),0.825 (inactive),0.718 (inactive),0.942 (inactive),0.761,-0.0918,0.503 (inactive),0.729,-1.5,-2.44 (inactive)
O=C1CCCC2OC12C(O)CCc1ccccc1 (stereo not drawn),-1.06,-0.372 (inactive),-0.397 (inactive),-0.103 (inactive),-0.127 (inactive),0.142 (inactive),0.637 (inactive),0.489 (inactive),0.145,-0.0238,-0.128 (inactive),-0.213,0.307,-0.663 (inactive)
Cc1cc2c(c(=O)o1)[C@H](O)[C@H]1O[C@H]1C2=O,0.145,-2 (inactive),-1.19 (inactive),0.44 (inactive),-0.282 (inactive),-0.627 (inactive),-0.973 (inactive),-0.662 (inactive),-0.764,-0.176,0.326 (inactive),-0.311,-0.811,-4.87 (inactive)
O=C1[C@H]2[C@H]3[C@H](O)[C@H](O)CC(=NO[C@@H]4O[C@H](CO)[C@@H](O)[C@H](O)[C@H]4O)[C@H]3CC[C@H]2C(=O)N1Cc1ccccc1,0.835,-0.816 (inactive),-0.183 (inactive),-0.592 (inactive),-0.0728 (inactive),-1.1 (inactive),-0.395 (inactive),0.355 (inactive),0.797,0.0153,-0.175 (inactive),0.588,-1.19,-1.28 (inactive)
CC(C)CN1CCc2nc(-c3ccccc3)c3c(c2CC1)CO[C@@H](C)C3,0.652,-0.368 (inactive),0.389 (inactive),0.496 (inactive),-0.458 (inactive),-0.284 (inactive),-0.274 (inactive),-0.328 (inactive),0.711,-0.0964,0.277 (inactive),-0.399,-0.235,-0.219 (inactive)
CC(CCN1CCc2nc(-c3ccccc3)c(-c3ccccc3)cc2C1)=NOC[C@@H](C)[C@H](OCc1ccccc1)C(C)C,-1.12,-2.01 (inactive),0.504 (inactive),0.928 (inactive),-0.315 (inactive),0.0117 (inactive),-1.23 (inactive),-0.936 (inactive),0.64,-0.04,2.56 (inactive),-0.445,-0.784,-0.978 (inactive)
CC(C)CON=C1[C@H]2CCn3c(=O)n(-c4ccccc4)c(=O)n3[C@H]2[C@H](O)[C@@H]2O[C@H]12,-0.771,-0.813 (inactive),-1.21 (inactive),-0.422 (inactive),-0.225 (inactive),0.0254 (inactive),0.276 (inactive),0.596 (inactive),-0.822,-0.032,0.142 (inactive),0.263,-1.94,-0.738 (inactive)
C=COC[C@H]1CN2[C@@H](CC[C@@H](C)[C@@H]2c2ccc(Br)cc2)C(=O)O1,0.524,-3.11 (inactive),0.255 (inactive),-0.613 (inactive),0.523 (inactive),-2.06 (inactive),0.0556 (inactive),-0.848 (inactive),-0.555,-0.209,0.299 (inactive),0.719,0.0315,-2.37 (inactive)
CCOC(=O)CCN1C(=O)[C@H]2[C@H]3[C@H](O)[C@H](O)CC(=NNC(=O)OCc4ccc(OC)cc4)[C@@H]3CC[C@H]2C1=O,-0.54,0.458 (inactive),-1.24 (inactive),0.489 (inactive),-0.0242 (inactive),-0.217 (inactive),0.149 (inactive),0.237 (inactive),-1.14,-0.171,0.59 (inactive),0.05,-0.688,0.614 (inactive)
